Among the data in PubChem BioAssay (NCATS) are Potency values, retold here.

Experiment [1] is described as follows: NS1 protein of Zika virus - qHTS assay to identify small molecule inhibitors in human HEK 293 cells (AID 1347053). Further: series mostly up to about 46 µM; nearly all actives have a fitted effect of over 55% in size. The procedure, abridged: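 HEK 293 cells, seeded 20 h at 37 C, were pretreated with compound 1 h, then infected with ZIKV MR766 (MOI = 0.5) for 24 h. NS1 was read by TR-FRET with two anti-NS1 antibodies, normalized to uninfected and infected wells.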
Background: Quantitative high-throughput screening tests each substance at several concentrations.

The nature of experiment [2]: qHTS of pediatric cancer cell lines to identify multiple opportunities for drug repurposing: Primary screen for TC32 cells (AID 1347089). Further: nearly all actives have a fitted effect of over 60% in size. Further: potency means the concentration at half of the fitted maximal effect. The procedure, abridged:
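qHTS, TC32, 48 h drug treatment, CellTiter-Glo luminescence as a proxy for metabolically active cells; primary top concentration 46 µM (MIPE 11-pt, NPC 8-pt); confirmatory 11-pt.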

Experiment [3] can be described thus: qHTS of pediatric cancer cell lines to identify multiple opportunities for drug repurposing: Primary screen for DAOY cells (AID 1347090). Further: series mostly up to about 46 µM; nearly all actives have a fitted effect of over 55% in size. An outline of the steps:
(§1)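 Viability measured as metabolically active cells via CellTiter-Glo luminescence following 48 hours of compound exposure, 11-point dilutions in confirmatory testing. 500-1,000 cells/well plated 5 hours before dosing; controls were DMSO and 2.3 µM bortezomib.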

A short description of experiment [4]: qHTS of pediatric cancer cell lines to identify multiple opportunities for drug repurposing: Primary screen for SJ-GBM2 cells (AID 1347091). An outline of the steps:
as §1

Experiment [5] in a line: qHTS of pediatric cancer cell lines to identify multiple opportunities for drug repurposing: Primary screen for A673 cells (AID 1347092). Further: nearly all actives have a fitted effect of over 45% in size. Further: potency means the concentration at half of the fitted maximal effect. The procedure, abridged: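 Luminescence from CellTiter-Glo, taken after 15 min at room temperature, served as the proxy for metabolically active cells following 48 h treatment. Both potency and efficacy were taken from curves fitted to the titration data.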

Each structure is given as a SMILES string. Inconclusive results are not listed. Calls of active or inactive are those of the source. The call rests on the fitted dose curve; in most records, active means well fitted curve in the direction sought with a large enough effect; inconclusive means small, poorly fitted or top-dose-only effect, or another doubt; inactive means no such curve, though single readings can be large; an effect the other way counts as inactive or inconclusive.

Consider `COc1ccc(/C(C)=C/C(=O)O)c(OC)c1`, for which the Potency entry in experiment [1], in experiment [2], in experiment [3], in experiment [4] and in experiment [5] was “inactive” in each case.

For `CNC[C@H](O)[C@@H](O)[C@H](O)[C@H](O)CO`, the Potency entry in experiment [1], in experiment [2], in experiment [3], in experiment [4] and in experiment [5] was “inactive” throughout.

`CCN1C(=O)c2ccccc2C1Nc1ccc(OCCN2CCCCC2)cc1` (stereo not given): the Potency entry in experiment [1], in experiment [2], in experiment [3], in experiment [4] and in experiment [5] was “inactive” throughout.

`CCCCNc1ccc(C(=O)OCCN(CC)CC)cc1`: the Potency entry in experiment [1], in experiment [2], in experiment [3], in experiment [4] and in experiment [5] was “inactive” throughout.

With `CO/N=C(/C(=O)N[C@@H]1C(=O)N2C(C(=O)OCOC(=O)C(C)(C)C)=C(C)CS[C@H]12)c1csc(N)n1`, the Potency entry in experiment [1], in experiment [2], in experiment [3], in experiment [4] and in experiment [5] was “inactive” throughout.

As for `Cc1c(F)cc2c(=O)c(C(=O)O)cn3c2c1CCC3C` (stereo not given), the Potency result in experiment [1], in experiment [2], in experiment [3], in experiment [4] and in experiment [5] was “inactive” each time.

As for `CCOC(=O)NNc1nncc2ccccc12`, the Potency result in experiment [1], in experiment [2], in experiment [3], in experiment [4] and in experiment [5] was “inactive” in each case.

Regarding `Cc1ncc([N+](=O)[O-])n1C`, the Potency entry in experiment [1], in experiment [2], in experiment [3], in experiment [4] and in experiment [5] was “inactive” each time.

As for `CCN(CC)CC(=O)Oc1ccc(NC(C)=O)cc1`, the Potency entry in experiment [1], in experiment [2], in experiment [3], in experiment [4] and in experiment [5] was “inactive” throughout.

Turning to `Cc1cc(=O)oc2cc(O[C@@H]3SC[C@@H](O)[C@H](O)[C@H]3O)ccc12`, the Potency result in experiment [1], in experiment [2], in experiment [3], in experiment [4] and in experiment [5] was “inactive” throughout.

Consider `Oc1ccccc1`, for which the Potency result in experiment [1], in experiment [2], in experiment [3], in experiment [4] and in experiment [5] was “inactive” each time.

In the case of `COC(=O)c1c(Cl)c(Cl)c(C(=O)OC)c(Cl)c1Cl`, the Potency entry in experiment [1], in experiment [2], in experiment [3], in experiment [4] and in experiment [5] was “inactive” in each case.

As to `C#CC(C)(CC)OC(=O)c1ccccc1C(=O)O` (stereo not given), the Potency result in experiment [1], in experiment [2], in experiment [3], in experiment [4] and in experiment [5] was “inactive” throughout.

`Cc1ccc(O)cc1`: the Potency entry in experiment [1], in experiment [2], in experiment [3], in experiment [4] and in experiment [5] was “inactive” each time.

For `O=C(O)CCCC[P+](c1ccccc1)(c1ccccc1)c1ccccc1`, the Potency entry in experiment [1], in experiment [2], in experiment [3], in experiment [4] and in experiment [5] was “inactive” throughout.

For `O=C1Cc2cc(Cl)ccc2N1`, the Potency entry in experiment [1], in experiment [2], in experiment [3], in experiment [4] and in experiment [5] was “inactive” in each case.

For the compound `CO/N=C(\C(=O)O)c1csc(NC(=O)CCl)n1`, the Potency entry in experiment [1], in experiment [2], in experiment [3], in experiment [4] and in experiment [5] was “inactive” in each case.

For `CCC(=O)O[C@]1(C(=O)COC)[C@@H](C)C[C@H]2[C@@H]3CCC4=CC(=O)C=C[C@]4(C)C3(F)[C@@H](O)C[C@@]21C` (stereo not given in full), the Potency entry in experiment [1], in experiment [2], in experiment [3], in experiment [4] and in experiment [5] was “inactive” each time.

Take `CC1c2ccccc2CN1NC(=O)c1ccc(Cl)c(S(N)(=O)=O)c1` (stereo not given): the Potency entry in experiment [1], in experiment [2], in experiment [3], in experiment [4] and in experiment [5] was “inactive” throughout.

In the case of `Cc1nc(C2CCCCC2)c(-c2ccc(S(N)(=O)=O)c(F)c2)o1`, the Potency entry in experiment [1], in experiment [2], in experiment [3], in experiment [4] and in experiment [5] was “inactive” each time.

With `Cc1ccccc1C(=O)N1CC/C(=N\OS(=O)(=O)O)c2ccc(Cl)cc21`, the Potency entry in experiment [1], in experiment [2], in experiment [3], in experiment [4] and in experiment [5] was “inactive” in each case.

On to `CC(=O)Nc1ccn(C2COC(COC(=O)c3ccccc3)O2)c(=O)n1` (stereo not given), for which the Potency entry in experiment [1], in experiment [3] and in experiment [4] was “inactive” in each case. Besides, the values for the Potency in experiment [2] and in experiment [5] were 1670 nM (active) and 1330 nM (active), respectively.

Regarding `Nc1c(I)cc(I)c(C(=O)N(CCC(=O)O)c2ccccc2)c1I`, the Potency entry in experiment [1], in experiment [2], in experiment [3], in experiment [4] and in experiment [5] was “inactive” in each case.

Consider `CCCC(CCC)(C(=O)OCC)C(=O)OCC`, for which the Potency entry in experiment [1], in experiment [2], in experiment [3], in experiment [4] and in experiment [5] was “inactive” in each case.

Take `COc1cc(NS(=O)(=O)c2ccc(N)cc2)nc(C)n1`: the Potency result in experiment [1], in experiment [2], in experiment [3], in experiment [4] and in experiment [5] was “inactive” in each case.

`O=C(CO)[C@@H](O)[C@H](O)[C@@H](O)CO`: the Potency result in experiment [1], in experiment [2], in experiment [3], in experiment [4] and in experiment [5] was “inactive” throughout.

As for `O=C1CC2(CCCC2)CC(=O)N1CCNCC1COc2ccccc2O1` (stereo not given), the Potency result in experiment [1], in experiment [2], in experiment [3], in experiment [4] and in experiment [5] was “inactive” throughout.

As for `CC(C)(c1ccc(O)cc1)c1ccc(O)cc1`, the Potency result in experiment [1], in experiment [2], in experiment [3], in experiment [4] and in experiment [5] was “inactive” throughout.

With `Cc1cccc(N(C)C(=S)Oc2ccc3c(c2)CCC3)c1`, the Potency result in experiment [1], in experiment [2], in experiment [3], in experiment [4] and in experiment [5] was “inactive” each time.

Consider `CC(Oc1c(Cl)cccc1Cl)C1=NCCN1` (stereo not given), for which the Potency result in experiment [1], in experiment [2], in experiment [3], in experiment [4] and in experiment [5] was “inactive” each time.

For the compound `CCn1ccc(NS(=O)(=O)c2ccc(N)cc2)nc1=O`, the Potency result in experiment [1], in experiment [2], in experiment [3], in experiment [4] and in experiment [5] was “inactive” each time.

Take `O=C(Oc1ccccc1)c1cccc(C(=O)Oc2ccccc2)c1`: the Potency result in experiment [1], in experiment [2], in experiment [3], in experiment [4] and in experiment [5] was “inactive” in each case.

For the compound `CCN(CC)CC(=O)Nc1c(C)cccc1C(=O)OC`, the Potency result in experiment [1], in experiment [2], in experiment [3], in experiment [4] and in experiment [5] was “inactive” each time.
